Source: the supplement of paper PMC10849652
About 7,900 targets were measured; listed, in parts, are those with a hit and a random draw of the rest. About 0.6% of all pairs of compound and target were hits.

Assays:
Test in all cases: log2 fold change, soluble protein after heating vs DMSO (PISA); higher = thermal stabilisation; K562 cells, 10 uM, 30 min; active = over 0.2 and 3.5 SD of the protein, either way, in both replicates (recomputed)
saracatinib = compound: CN1CCN(CCOc2cc(OC3CCOCC3)c3c(Nc4c(Cl)ccc5c4OCO5)ncnc3c2)CC1 [saracatinib]
Outline: (§1)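 K562 cells (2×10^6 cells/mL) were treated with 10 μM compound for 30 min, and aliquots were heated for 3 min over 48°C-58°C. Pooled aliquots were extracted in PBS with 0.5% NP-40 at 4°C, and the supernatant after 21,000xg for 90 min was measured by TMTpro 16plex LC-MS/MS with channel sums equalised. Reported thermal stability, relative to control samples and from duplicates, is a log2 fold change.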

sotrastaurin = compound: CN1CCN(c2nc(C3=C(c4c[nH]c5ccccc45)C(=O)NC3=O)c3ccccc3n2)CC1 [sotrastaurin]
Outline: as §1

alvocidib = compound: CN1CC[C@H](c2c(O)cc(O)c3c(=O)cc(-c4ccccc4Cl)oc23)[C@H](O)C1 [alvocidib]
Outline: as §1

Tubastatin A = compound: CN1CCc2c(c3ccccc3n2Cc2ccc(C(=O)NO)cc2)C1 [Tubastatin A]
Outline: as §1

[1] = compound: CNC(=O)C1=CC=CC=C1NC2=NC(=NC=C2Cl)NC3=C(C=C(C=C3)N4CCOCC4)OC
Outline: as §1

defactinib = compound: CNC(=O)c1ccc(Nc2ncc(C(F)(F)F)c(NCc3nccnc3N(C)S(C)(=O)=O)n2)cc1 [defactinib]
Outline: as §1

rucaparib = compound: CNCc1ccc(-c2[nH]c3cc(F)cc4c3c2CCNC4=O)cc1 [rucaparib]
Outline: as §1

[2] = compound: CNc1nc(-c2ccc3c(N)n[nH]c3c2)cc(N2C[C@@H](C(=O)NC3CCCCC3)CC[C@H]2C)n1
Outline: as §1

encorafenib = compound: COC(=O)N[C@@H](C)CNc1nccc(-c2cn(C(C)C)nc2-c2cc(Cl)cc(NS(C)(=O)=O)c2F)n1 [encorafenib]
Outline: as §1

[3] = compound: COC(=O)[C@H](CCSC)NC(=O)C1=C(C=C(C=C1)NC[C@H](CS)N)C2=CC=CC=C2
Outline: as §1

[4] = compound: COC1=CC=C(C=C1)CN2C=CC3=C2C=C(C=C3)C(=O)NO
Outline: as §1

filanesib = compound: CON(C)C(=O)N1N=C(c2cc(F)ccc2F)S[C@@]1(CCCN)c1ccccc1 [filanesib]
Outline: as §1

zotarolimus = compound: CO[C@H]1C[C@@H]2CC[C@@H](C)[C@@](O)(O2)C(=O)C(=O)N2CCCC[C@H]2C(=O)O[C@H]([C@H](C)C[C@@H]2CC[C@H](n3cnnn3)[C@H](OC)C2)CC(=O)[C@H](C)/C=C(\C)[C@@H](O)[C@@H](OC)C(=O)[C@H](C)C[C@H](C)/C=C/C=C/C=C/1C [zotarolimus]
Outline: as §1

idasanutlin = compound: COc1cc(C(=O)O)ccc1NC(=O)[C@@H]1N[C@@H](CC(C)(C)C)[C@](C#N)(c2ccc(Cl)cc2F)[C@H]1c1cccc(Cl)c1F [idasanutlin]
Outline: as §1

alisertib = compound: COc1cc(Nc2ncc3c(n2)-c2ccc(Cl)cc2C(c2c(F)cccc2OC)=NC3)ccc1C(=O)O [alisertib]
Outline: as §1

[5] = compound: COc1cc2nc(-c3cc(F)ccc3O)nc(N[C@@H]3CNC[C@H]3C(C)(C)O)c2cc1OC
Outline: as §1

gefitinib = compound: COc1cc2ncnc(Nc3ccc(F)c(Cl)c3)c2cc1OCCCN1CCOCC1 [gefitinib]
Outline: as §1

[6] = compound: COc1cccc2cc(-c3nc([C@H]4CC[C@H](C(=O)O)CC4)n4ncnc(N)c34)[nH]c12
Outline: as §1

lapatinib = compound: CS(=O)(=O)CCNCc1ccc(-c2ccc3ncnc(Nc4ccc(OCc5cccc(F)c5)c(Cl)c4)c3c2)o1 [lapatinib]
Outline: as §1

pictilisib = compound: CS(=O)(=O)N1CCN(Cc2cc3nc(-c4cccc5[nH]ncc45)nc(N4CCOCC4)c3s2)CC1 [pictilisib]
Outline: as §1

Measured: log2 fold change

SRP72 (UniProt O76094)
UniProt O76094, sequence (O76094 whole entry, looked up): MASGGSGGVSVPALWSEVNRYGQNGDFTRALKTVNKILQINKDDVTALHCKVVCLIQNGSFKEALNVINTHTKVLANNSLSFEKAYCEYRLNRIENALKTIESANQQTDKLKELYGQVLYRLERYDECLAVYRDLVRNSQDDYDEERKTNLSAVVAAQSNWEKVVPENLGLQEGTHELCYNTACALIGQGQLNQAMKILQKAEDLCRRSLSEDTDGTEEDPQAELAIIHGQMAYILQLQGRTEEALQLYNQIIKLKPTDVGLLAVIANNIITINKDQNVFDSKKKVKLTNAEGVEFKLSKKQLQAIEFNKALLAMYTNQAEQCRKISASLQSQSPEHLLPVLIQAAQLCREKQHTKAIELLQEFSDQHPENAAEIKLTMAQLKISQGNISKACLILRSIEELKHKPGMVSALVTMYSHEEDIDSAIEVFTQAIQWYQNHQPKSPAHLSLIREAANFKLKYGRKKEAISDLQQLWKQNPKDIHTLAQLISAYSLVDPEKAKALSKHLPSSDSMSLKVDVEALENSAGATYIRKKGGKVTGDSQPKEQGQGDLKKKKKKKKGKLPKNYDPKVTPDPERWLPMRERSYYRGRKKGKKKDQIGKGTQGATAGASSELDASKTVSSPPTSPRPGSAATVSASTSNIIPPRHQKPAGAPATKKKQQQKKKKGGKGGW
inactive: saracatinib -0.102 | sotrastaurin -0.181 | alvocidib 0.069 | Tubastatin A 0.119 | [1] 0.04 | defactinib -0.035 | rucaparib 0.184 | [2] 0.055 | encorafenib 0.155 | [3] -0.134 | [4] 0.003 | filanesib 0.075 | zotarolimus 0.048 | idasanutlin -0.045 | alisertib -0.131 | [5] 0.023 | gefitinib 0.007 | [6] -0.235 | lapatinib -0.043 | pictilisib 0

TGFBR1 isoform 2 (UniProt P36897)
inactive: sotrastaurin 0.026 | alvocidib -0.009 | Tubastatin A 0.023 | [1] -0.045 | defactinib 0.039 | rucaparib 0.096 | [2] 0.041 | encorafenib 0.041 | [3] -0.055 | [4] 0.004 | filanesib -0.001 | zotarolimus -0.217 | idasanutlin -0.007 | alisertib -0.05 | [5] 0.06 | gefitinib -0.029 | [6] -0.041 | lapatinib 0.063 | pictilisib -0.073
active: saracatinib 0.371

STAM2 (UniProt O75886)
inactive: saracatinib -0.093 | sotrastaurin -0.011 | alvocidib -0.097 | Tubastatin A -0.014 | [1] 0.035 | defactinib -0.095 | rucaparib -0.035 | [2] -0.02 | encorafenib 0.027 | [3] -0.019 | [4] -0.006 | filanesib 0.059 | zotarolimus -0.018 | idasanutlin -0.06 | alisertib 0.015 | [5] 0.001 | gefitinib 0.002 | [6] -0.066 | lapatinib -0.018 | pictilisib 0.055

SNX6 (UniProt Q9UNH7)
inactive: saracatinib -0.018 | sotrastaurin 0.026 | alvocidib -0.112 | Tubastatin A -0.051 | [1] -0.125 | defactinib -0.054 | rucaparib -0.016 | [2] 0.041 | encorafenib 0.042 | [3] -0.009 | [4] -0.036 | filanesib -0.187 | zotarolimus 0.02 | idasanutlin -0.01 | alisertib -0.035 | [5] -0.109 | gefitinib -0.123 | [6] 0.004 | lapatinib -0.055 | pictilisib -0.252

TM9SF4 (UniProt Q92544)
UniProt Q92544, sequence (Q92544 whole entry, looked up): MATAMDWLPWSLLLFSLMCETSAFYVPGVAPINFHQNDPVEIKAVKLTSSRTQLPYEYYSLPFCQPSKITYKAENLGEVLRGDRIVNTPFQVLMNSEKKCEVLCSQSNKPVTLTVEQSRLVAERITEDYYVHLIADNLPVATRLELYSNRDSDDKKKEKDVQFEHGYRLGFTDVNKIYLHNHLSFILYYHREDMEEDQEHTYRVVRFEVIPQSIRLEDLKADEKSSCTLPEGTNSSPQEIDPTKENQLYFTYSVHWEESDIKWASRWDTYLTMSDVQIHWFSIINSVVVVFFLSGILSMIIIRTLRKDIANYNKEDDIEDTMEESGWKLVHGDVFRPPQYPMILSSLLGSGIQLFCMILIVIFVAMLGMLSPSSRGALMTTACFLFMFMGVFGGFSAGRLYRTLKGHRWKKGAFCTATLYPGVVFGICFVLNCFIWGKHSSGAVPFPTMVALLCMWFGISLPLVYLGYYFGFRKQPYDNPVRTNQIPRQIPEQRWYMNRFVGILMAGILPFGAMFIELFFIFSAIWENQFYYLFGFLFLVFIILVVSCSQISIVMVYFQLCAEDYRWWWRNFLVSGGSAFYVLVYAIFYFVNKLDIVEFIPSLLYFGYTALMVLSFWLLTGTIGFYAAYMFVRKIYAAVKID
inactive: saracatinib -0.028 | sotrastaurin 0.017 | alvocidib -0.008 | Tubastatin A -0.015 | [1] 0.013 | defactinib 0.037 | rucaparib 0.043 | [2] -0.046 | encorafenib 0.039 | [3] -0.03 | [4] 0.048 | filanesib -0.04 | zotarolimus 0.036 | idasanutlin 0.004 | alisertib -0.031 | [5] -0.023 | gefitinib 0.086 | [6] 0.004 | lapatinib 0.274 | pictilisib -0.161

TCERG1 (UniProt O14776)
UniProt O14776, sequence (O14776 whole entry, looked up): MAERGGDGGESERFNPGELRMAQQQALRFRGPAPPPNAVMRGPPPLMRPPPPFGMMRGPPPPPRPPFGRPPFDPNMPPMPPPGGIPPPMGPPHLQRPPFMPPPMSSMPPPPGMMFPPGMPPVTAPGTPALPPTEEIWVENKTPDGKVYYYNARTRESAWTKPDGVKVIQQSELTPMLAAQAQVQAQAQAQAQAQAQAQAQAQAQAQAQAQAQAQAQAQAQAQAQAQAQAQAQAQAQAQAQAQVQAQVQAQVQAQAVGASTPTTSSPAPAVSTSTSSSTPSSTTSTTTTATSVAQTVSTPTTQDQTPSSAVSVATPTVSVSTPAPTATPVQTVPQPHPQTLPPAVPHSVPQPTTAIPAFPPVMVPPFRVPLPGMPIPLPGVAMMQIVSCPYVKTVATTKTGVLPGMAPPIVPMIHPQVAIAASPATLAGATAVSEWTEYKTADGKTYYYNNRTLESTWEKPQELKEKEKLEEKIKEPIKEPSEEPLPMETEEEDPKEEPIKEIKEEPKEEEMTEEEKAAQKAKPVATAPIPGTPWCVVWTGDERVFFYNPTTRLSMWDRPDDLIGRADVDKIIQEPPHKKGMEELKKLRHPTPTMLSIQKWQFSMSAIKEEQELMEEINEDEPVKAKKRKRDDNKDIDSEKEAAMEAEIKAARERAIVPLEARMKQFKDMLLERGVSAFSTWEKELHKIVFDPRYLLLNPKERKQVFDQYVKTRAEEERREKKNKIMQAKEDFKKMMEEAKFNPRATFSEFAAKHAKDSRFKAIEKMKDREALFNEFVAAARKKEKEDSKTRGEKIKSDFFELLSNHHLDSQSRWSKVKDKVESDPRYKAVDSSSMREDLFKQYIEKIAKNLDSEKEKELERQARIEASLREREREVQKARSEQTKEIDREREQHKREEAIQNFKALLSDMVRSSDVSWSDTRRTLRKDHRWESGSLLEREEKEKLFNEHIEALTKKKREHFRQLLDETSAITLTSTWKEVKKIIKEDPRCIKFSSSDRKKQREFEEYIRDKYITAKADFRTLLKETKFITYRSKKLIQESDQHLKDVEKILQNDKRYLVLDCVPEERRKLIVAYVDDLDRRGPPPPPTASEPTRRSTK
inactive: saracatinib -0.051 | sotrastaurin -0.086 | alvocidib -0.18 | Tubastatin A 0.11 | [1] -0.011 | defactinib -0.288 | rucaparib -0.003 | [2] 0.08 | encorafenib 0.063 | [3] -0.105 | [4] 0.104 | filanesib -0.008 | zotarolimus 0.025 | idasanutlin -0.087 | alisertib 0.043 | [5] 0.054 | gefitinib 0.073 | [6] -0.003 | lapatinib -0.036 | pictilisib 0

SPCS2 (UniProt Q15005)
active: [4] 0.5
inactive: saracatinib -0.029 | sotrastaurin -0.054 | alvocidib -0.058 | Tubastatin A -0.026 | [1] 0.062 | defactinib -0.026 | rucaparib -0.062 | [2] 0.038 | encorafenib 0.044 | [3] 0.021 | filanesib -0.061 | zotarolimus 0.018 | idasanutlin -0.039 | alisertib 0.008 | [5] 0.092 | gefitinib 0.03 | [6] -0.021 | lapatinib 0.002 | pictilisib -0.006

SUN1 isoform 9 (UniProt O94901)
inactive: saracatinib -0.023 | sotrastaurin -0.178 | alvocidib 0 | Tubastatin A -0.048 | [1] -0.108 | defactinib 0.049 | rucaparib 0.083 | [2] -0.038 | encorafenib -0.018 | [3] -0.029 | [4] -0.062 | filanesib 0.084 | zotarolimus 0.162 | idasanutlin 0.02 | alisertib -0.059 | [5] -0.14 | gefitinib -0.053 | [6] 0.122 | lapatinib 0.052 | pictilisib -0.002

SUMO1 (UniProt P63165)
UniProt P63165, sequence (P63165 whole entry, looked up): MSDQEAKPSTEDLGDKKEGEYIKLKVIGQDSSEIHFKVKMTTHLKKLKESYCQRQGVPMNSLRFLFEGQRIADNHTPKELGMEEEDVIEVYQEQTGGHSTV
active: [5] -0.507 | lapatinib 0.549
inactive: saracatinib -0.112 | sotrastaurin 0.011 | alvocidib 0.12 | Tubastatin A -0.073 | [1] 0.022 | defactinib -0.067 | rucaparib 0.056 | [2] -0.09 | encorafenib -0.029 | [3] 0.028 | [4] -0.363 | filanesib 0.102 | zotarolimus -0.183 | idasanutlin -0.099 | alisertib -0.052 | gefitinib 0.004 | [6] 0.055 | pictilisib 0.006

TGFBRAP1 (UniProt Q8WUH2)
UniProt Q8WUH2, sequence (Q8WUH2 whole entry, looked up): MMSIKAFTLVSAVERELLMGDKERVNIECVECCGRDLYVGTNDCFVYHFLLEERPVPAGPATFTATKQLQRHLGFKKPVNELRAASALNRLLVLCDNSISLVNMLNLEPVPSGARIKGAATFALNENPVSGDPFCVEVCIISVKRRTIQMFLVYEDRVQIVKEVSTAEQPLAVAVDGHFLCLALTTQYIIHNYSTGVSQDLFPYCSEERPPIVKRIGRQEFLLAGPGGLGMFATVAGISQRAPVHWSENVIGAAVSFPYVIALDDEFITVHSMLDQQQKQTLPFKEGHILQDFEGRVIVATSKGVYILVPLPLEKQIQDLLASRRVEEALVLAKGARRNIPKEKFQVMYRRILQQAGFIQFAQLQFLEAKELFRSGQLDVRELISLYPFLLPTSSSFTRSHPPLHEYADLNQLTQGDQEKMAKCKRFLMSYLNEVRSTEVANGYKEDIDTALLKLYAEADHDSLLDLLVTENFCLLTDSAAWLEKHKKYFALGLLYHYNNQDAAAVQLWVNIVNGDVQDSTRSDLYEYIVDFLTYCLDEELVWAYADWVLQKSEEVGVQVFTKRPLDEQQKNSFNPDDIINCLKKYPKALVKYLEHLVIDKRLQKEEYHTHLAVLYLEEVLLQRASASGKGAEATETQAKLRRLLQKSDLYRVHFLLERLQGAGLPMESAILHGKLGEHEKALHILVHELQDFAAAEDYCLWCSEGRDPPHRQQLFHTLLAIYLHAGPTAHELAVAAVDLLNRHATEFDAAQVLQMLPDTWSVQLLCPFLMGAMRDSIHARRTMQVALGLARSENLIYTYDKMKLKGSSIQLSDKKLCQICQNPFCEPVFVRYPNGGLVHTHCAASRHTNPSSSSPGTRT
inactive: saracatinib -0.124 | sotrastaurin 0.048 | alvocidib -0.008 | Tubastatin A 0.134 | [1] 0.047 | defactinib -0.061 | rucaparib 0.097 | [2] -0.051 | encorafenib 0.076 | [3] -0.109 | [4] 0.092 | filanesib -0.006 | zotarolimus -0.031 | idasanutlin -0.137 | alisertib 0.046 | [5] 0.092 | gefitinib 0.047 | [6] -0.103 | lapatinib -0.098 | pictilisib -0.136

SMAD9 (UniProt O15198)
UniProt O15198, sequence (O15198 whole entry, looked up): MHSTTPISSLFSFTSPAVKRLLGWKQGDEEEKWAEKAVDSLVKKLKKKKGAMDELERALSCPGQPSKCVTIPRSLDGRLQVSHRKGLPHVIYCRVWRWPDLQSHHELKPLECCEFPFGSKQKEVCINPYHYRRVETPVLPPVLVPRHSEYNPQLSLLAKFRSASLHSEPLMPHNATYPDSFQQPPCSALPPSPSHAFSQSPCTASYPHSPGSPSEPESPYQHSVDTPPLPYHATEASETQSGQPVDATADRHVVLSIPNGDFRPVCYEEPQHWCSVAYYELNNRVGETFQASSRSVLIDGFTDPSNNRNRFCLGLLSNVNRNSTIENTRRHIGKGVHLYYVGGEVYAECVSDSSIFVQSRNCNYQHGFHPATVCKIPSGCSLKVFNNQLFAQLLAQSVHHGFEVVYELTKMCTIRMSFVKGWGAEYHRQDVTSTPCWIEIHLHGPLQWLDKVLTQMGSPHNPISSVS
inactive: saracatinib 0.076 | sotrastaurin 0.078 | alvocidib -0.065 | Tubastatin A -0.003 | [1] -0.013 | defactinib -0.076 | rucaparib -0.094 | [2] 0.055 | encorafenib -0.001 | [3] -0.049 | [4] -0.002 | filanesib 0.009 | zotarolimus -0.033 | idasanutlin -0.132 | alisertib -0.014 | [5] -0.012 | gefitinib 0.066 | [6] -0.005 | lapatinib 0.051 | pictilisib 0.148

TBC1D5 isoform 2 (UniProt Q92609)
inactive: saracatinib -0.033 | sotrastaurin -0.169 | alvocidib -0.077 | Tubastatin A -0.036 | [1] -0.013 | defactinib -0.088 | rucaparib 0.015 | [2] -0.159 | encorafenib 0.119 | [3] -0.055 | [4] 0.048 | filanesib -0.01 | zotarolimus 0.048 | idasanutlin -0.052 | alisertib -0.021 | [5] 0.006 | gefitinib -0.031 | [6] 0.003 | lapatinib -0.062 | pictilisib -0.091

TBC1D15 isoform 3 (UniProt Q8TC07)
UniProt Q8TC07, sequence (Q8TC07 whole entry, looked up): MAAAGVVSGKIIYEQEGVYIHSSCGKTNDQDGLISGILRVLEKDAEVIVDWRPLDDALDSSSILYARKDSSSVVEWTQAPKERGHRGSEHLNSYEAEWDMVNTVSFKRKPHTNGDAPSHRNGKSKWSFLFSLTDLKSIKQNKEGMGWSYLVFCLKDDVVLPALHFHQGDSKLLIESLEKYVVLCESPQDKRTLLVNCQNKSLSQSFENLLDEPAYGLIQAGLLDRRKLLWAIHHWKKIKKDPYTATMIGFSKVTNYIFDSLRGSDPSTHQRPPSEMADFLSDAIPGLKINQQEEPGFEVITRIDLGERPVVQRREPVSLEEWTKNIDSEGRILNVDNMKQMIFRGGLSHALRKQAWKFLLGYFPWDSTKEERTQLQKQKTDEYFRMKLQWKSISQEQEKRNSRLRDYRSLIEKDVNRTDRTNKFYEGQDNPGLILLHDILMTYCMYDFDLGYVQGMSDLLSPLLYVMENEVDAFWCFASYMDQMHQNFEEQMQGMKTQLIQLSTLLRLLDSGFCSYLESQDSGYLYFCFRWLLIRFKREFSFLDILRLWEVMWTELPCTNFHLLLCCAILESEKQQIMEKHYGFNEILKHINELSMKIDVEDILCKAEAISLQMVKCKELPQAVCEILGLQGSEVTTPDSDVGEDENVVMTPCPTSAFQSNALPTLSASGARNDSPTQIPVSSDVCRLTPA
inactive: saracatinib -0.01 | sotrastaurin -0.117 | alvocidib -0.054 | Tubastatin A -0.011 | [1] -0.014 | defactinib -0.09 | rucaparib 0.059 | [2] -0.012 | encorafenib 0.068 | [3] -0.003 | [4] -0.063 | filanesib 0 | zotarolimus 0.039 | idasanutlin -0.058 | alisertib -0.052 | [5] -0.065 | gefitinib 0.015 | [6] -0.06 | lapatinib 0.032 | pictilisib -0.009

SUCLG1 (UniProt P53597)
inactive: saracatinib 0.042 | sotrastaurin 0.019 | alvocidib -0.028 | Tubastatin A -0.005 | [1] 0.015 | defactinib -0.057 | rucaparib 0.016 | [2] -0.006 | encorafenib -0.001 | [3] 0.016 | [4] -0.046 | filanesib -0.107 | zotarolimus 0.004 | idasanutlin -0.107 | alisertib 0.037 | [5] 0.051 | gefitinib -0.01 | [6] 0.041 | lapatinib -0.043 | pictilisib 0.003

SMAP2 (UniProt Q8WU79)
UniProt Q8WU79, sequence (Q8WU79 whole entry, looked up): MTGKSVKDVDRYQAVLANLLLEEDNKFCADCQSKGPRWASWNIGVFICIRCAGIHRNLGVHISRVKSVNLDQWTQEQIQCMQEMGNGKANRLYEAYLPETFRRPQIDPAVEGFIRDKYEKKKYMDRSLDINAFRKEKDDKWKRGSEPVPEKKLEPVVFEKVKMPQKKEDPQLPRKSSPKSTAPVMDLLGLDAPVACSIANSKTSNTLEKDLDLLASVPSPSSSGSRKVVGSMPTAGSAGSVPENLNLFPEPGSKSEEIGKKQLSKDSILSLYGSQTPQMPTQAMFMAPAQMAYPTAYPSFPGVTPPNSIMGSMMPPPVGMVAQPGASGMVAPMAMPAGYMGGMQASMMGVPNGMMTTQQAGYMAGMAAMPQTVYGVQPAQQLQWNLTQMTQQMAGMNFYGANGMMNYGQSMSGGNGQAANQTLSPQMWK
active: [5] 0.247
inactive: saracatinib -0.047 | sotrastaurin -0.052 | alvocidib -0.057 | Tubastatin A 0.029 | [1] 0.107 | defactinib -0.12 | rucaparib 0.114 | [2] -0.026 | encorafenib 0.087 | [3] -0.043 | [4] -0.029 | filanesib 0.048 | zotarolimus 0.045 | idasanutlin -0.039 | alisertib 0.11 | gefitinib 0.043 | [6] -0.072 | lapatinib -0.009 | pictilisib -0.015

TELO2 (UniProt Q9Y4R8)
inactive: saracatinib -0.05 | sotrastaurin -0.211 | alvocidib -0.015 | Tubastatin A -0.004 | [1] 0.03 | defactinib -0.019 | rucaparib 0.2 | [2] 0.145 | encorafenib 0.049 | [3] -0.057 | [4] -0.026 | filanesib 0.113 | zotarolimus 0.098 | idasanutlin -0.103 | alisertib -0.16 | [5] -0.122 | gefitinib 0.004 | [6] -0.125 | lapatinib 0.007 | pictilisib -0.023
